Source: PubChem BioAssay (several laboratories)
Sampled rows, rich in hits. Any-hit rate of the full collection: about 1.8%.
UHRF1 MBD2 ctr = UHRF1 methyl-DNA binding inhibition; Q96T88; UHRF1 binding to methylated oligo, TR-FRET; inhibition, % at 4.4 µM; 370,000 tested, 0.75% active; AID 687016; in the data active = inhibition above about 21%;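 note: UHRF1 SRA domain binding a hemimethylated CpG hairpin DNA probe; 0% = median of test compound wells and 100% = reference inhibitor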
Neddylation inh = blocks human cullin neddylation | TR-FRET cullin neddylation, biochemical | P61081+Q13564 | calls only at 25 µM | 360,000 tested, 0.58% active; in the data active = inhibition above about 36%
MBD2 DNA inh = MBD2-methylated oligo binding inhibition; Q9UBB5; TR-FRET, MBD2 binding to methylated oligonucleotide; inhibition, % at 4.4 µM; 370,000 tested, 0.31% active; in the data active = inhibition above about 13%
UBC13 polyUb = inhibitors of human UBC13 polyubiquitin chain formation; TR-FRET; inhibition, % at 20 µM; 330,000 tested, 0.47% active; AID 485273; in the data active = inhibition above about 45%, passing the limit was not always enough
Neddyl conf = cullin neddylation inhibition, confirmation. calls only at 25 µM. 1,800 tested, 13% active. TR-FRET cullin neddylation biochemical assay. shares compounds with Neddylation inh; in the data active = inhibition above about 40%;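 note: neddylation substrate is the cullin 1 ring ligase complex with SKP2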
* hit, by the source's call; i = inactive; / = no result shown; + = active, no number.

SMILES | UHRF1 MBD2 ctr | Neddylation inh | MBD2 DNA inh | UBC13 polyUb | Neddyl conf
COc1ccc(CN2C(=O)C(CC(=O)NCCN3CCOCC3)CC(C(=O)N3CCCCCC3)=C2C)cc1 (centres undefined) | -2 | i | -4 | / | /
CC(=O)c1ccc(C(=O)Nc2ccc3c(c2)C(=O)NC3=O)cc1 | -1 | + | -7 | 19 | i
Nc1ncnc2c1ncn2[C@@H]1O[C@H](COP(=O)(O)O)[C@@H](O)[C@H]1O | 0 | + | 1 | 0 | +
Cc1nc(-c2ccc(S(=O)(=O)N3CCCCCC3)cc2)cs1 | 2 | i | 0 | -1 | /
O=C(NCc1ccc(Cl)cc1)c1ccc(NC(=O)C2CCCO2)cc1 (centres undefined) | 0 | i | 0 | 10 | /
C#CCOCCOCCOCCNc1nc(N2CCN(C(=O)C(Cc3cc4ccccc4[nH]3)n3cc(C(N)C(C)CC)nn3)CC2)nc(N2CCN(C(=O)C(Cc3cc4ccccc4[nH]3)n3cc(C(N)C(C)CC)nn3)CC2)n1 (centres undefined) | / | i | / | 94* | /
CC(C)NC(=O)/C(C#N)=C\c1ccc(N(C)C)o1 | -55 | i | -20 | -204 | /
COC(=O)c1cc2c(ccn2-c2ccc(F)cc2)n1CC(=O)C(C)(C)C | 2 | i | 0 | -6 | /
COc1ccc(-c2nn(-c3ccccc3)cc2C2CC(c3cccs3)=NN2C(=O)CCCC(=O)O)cc1 (centres undefined) | -2 | + | 7 | 0 | i
CCOC(=O)CN1C(=O)CCSc2ccc(Cl)cc21 | 36* | i | 1 | 4 | /
O=S(=O)(c1ccc(Cl)cc1)N1CCN(c2ccc(N3CCOCC3)nn2)CC1 | -2 | + | 0 | 28 | i
N#C/C(=C/c1ccc(N2CCCCC2)o1)C(=O)Nc1ccc(Cl)cc1 | 54* | i | -3 | -304 | /
COC(=O)c1ccc(Oc2ccc3nncn3n2)cc1 | -2 | i | 1 | 9 | /
COc1ccc2nc(C)cc(SCC(=O)N/N=C/c3ccccc3)c2c1 | -2 | i | 1 | 30 | /
O=C(COc1ccccc1)Nc1nnc(-c2ccc(Cl)s2)o1 | 0 | + | 1 | -13 | i
O=C(COC(=O)CCOc1ccccc1)NCCC1=CCCCC1 | 1 | i | 1 | -6 | /
CSc1ccc(-c2ccco2)nn1 | -5 | i | -8 | 14 | /
CN(CC(=O)Nc1ccc(N2CCOCC2)cc1)C(=O)CCc1ccccc1Cl | 8 | i | 3 | -2 | /
CCOc1cc(/C=N/NC(=O)c2ccc(NC(=O)C3CC3)cc2)ccc1O | 1 | i | -4 | -1 | /
O=C(O)/C=C/c1cn(-c2ccccc2)nc1-c1ccc2c(c1)OCCO2 | -1 | i | 1 | 2 | /
Cn1c(=O)c2nc(-c3ccccc3)c(-c3ccccc3)nc2n(C)c1=O | 0 | + | 0 | 1 | i
Cc1ccc(Oc2nc3c(C)cccn3c(=O)c2/C=C(\C#N)C(N)=O)cc1 | 3 | + | 2 | 7 | i
Cc1cccc(C(=O)NNC(=O)c2ccc(Br)cc2)c1 | 21* | i | 11 | -12 | /
COc1cc(/C=N/NC(=O)c2ccccc2)ccc1O | -3 | i | -7 | -11 | /
COc1ccc(CCNC(=O)c2ccc3nc4cc(Cl)ccc4c(=O)n3c2)cc1OC | -6 | + | -3 | 13 | i
SMILES | UHRF1 MBD2 ctr | Neddylation inh | MBD2 DNA inh | UBC13 polyUb | Neddyl conf
Cc1ccc2c(c1)c1c(n2CC2COC(C)(C)O2)C(=O)CCC1 (centres undefined) | 2 | / | -3 | 14 | /
COc1cc(NC(=O)CSc2nc3ccccc3n2-c2ccccc2)c(C)cc1[N+](=O)[O-] | 4 | + | 2 | -11 | i
CCOc1ccccc1-c1cc(C(=O)N/N=C/c2cccnc2)c2ccccc2n1 | -4 | i | -1 | -9 | /
CCNC(=O)/C(C#N)=C/c1c(N2CCN(c3ccccc3)CC2)nc2ccccn2c1=O | -3 | + | -2 | 4 | +
COc1c2c(cc3oc(CO[C@@H]4O[C@H](CO)[C@@H](O)[C@H](O)[C@H]4O)cc(=O)c13)O[C@H](C(C)(C)O)C2 | -1 | + | 1 | 2 | i
Cc1nn(C)c2nc(-c3cccs3)cc(C(F)(F)F)c12 | 0 | + | -3 | 12 | i
CN(c1ncc(C(F)(F)F)cc1Cl)N1C(=O)c2cccc([N+](=O)[O-])c2C1=O | 23* | i | 1 | -7 | /
CCOc1cc(/C=N/NC(=O)c2cc(C)n(-c3ccc(F)cc3)c2C)ccc1O | -1 | + | -2 | 23 | i
